Source: PubChem BioAssay (National Center for Advancing Translational Sciences (NCATS))
TDP1 cell CPT: DT40-hTDP1 cell growth loss with CPT. Potency, µM (titrated, usually from 46.2 µM), actives largely listed as inhibitors. AID 686979. chicken DT40 Tdp1-/-;hTDP1 cells + 20 nM CPT, ATP luminescence, 48 h. actives 12% (n = 420,000); also: nearly all actives have a fitted effect of over 55% in size
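Chicken DT40 Tdp1-/- cells stably complemented with human TDP1 were seeded at 400 cells/well in medium containing 20 nM camptothecin, exposed to pin-transferred compounds, and grown at 37 °C for at least 48 hr. Viability was read as ATP luminescence.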
TDP1 cell noCPT: qHTS for Inhibitors of human tyrosyl-DNA phosphodiesterase 1 (TDP1): qHTS in cells in absence of CPT; DT40 Tdp1-/- hTDP1 cells, no CPT, ATP luminescence, 48 h; Potency, µM (titrated, usually from 46.2 µM), most hits filed as inhibitors; actives 15% (n = 420,000); AID 686978, 2013; also: nearly all actives have a fitted effect of over 55% in size
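DT40 Tdp1-/-;hTDP1 cells, no CPT (DMSO vehicle only), 400 cells/well; compounds pin-transferred; ≥48 hr, 37 °C; CellTiter-Glo 30 min RT dark, luminescence read.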
HT1080NT lethal: kills 2HG-producing HT-1080-NT fibrosarcoma cells; HT-1080-NT fibrosarcoma viability, CellTiter-Glo ATP luminescence, 48 h; Potency, µM (titrated, usually from 46.1 µM), hits mostly cytotoxic; actives 1.6% (n = 360,000); AID 686970;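 also: NT is the 2HG producing partner of a matched IDH1 knockdown line; nearly all actives have a fitted effect of over 55% in size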
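Viability by CellTiter-Glo luminescence after 48 h compound exposure at 37C of HT-1080-NT cells (750/well, RPMI, 5% FBS). % activity scaled between DMSO wells and medium-only wells, then curve-fitted and categorized by curve class.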
HT1080 IDH1KD tx: kills HT-1080 cells with IDH1 knockdown. AID 686971. Potency, µM (highest dose often 46.1 µM), actives largely listed as cytotoxic. HT-1080 IDH1 knockdown viability, ATP luminescence, 48 h. actives 2% (n = 360,000)
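% activity derives from luminescence (CellTiter-Glo), normalised to DMSO and no-cell wells. HT-1080-IDH1KD cells, 750/well, had 48 h compound exposure at 37 °C.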
IL-1B inflam inh: blocks inflammasome-driven IL-1 beta release | activity change, % at 57.5 µM | THP-1 LPS/ATP IL-1B secretion, AlphaLISA, 16 h; active compounds read low | actives 4.7% (n = 360,000); in the data active = activity change below about -50%; inconclusive = mostly about -30% to -49%
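Secreted IL-1B measured by AlphaLISA bead assay after 16 h compound exposure of THP-1 cells; compounds (final up to 57.5 uM) added 1 h before LPS (250 ng/mL) and ATP (1.25 mM) stimulation; lower signal means less secretion.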
Of the large screens only hits and unclear results are named; the others gave an inactive call. Only some compounds are listed: those with a hit (about 19% of all), similar ones and a draw of the others. Unless noted, calls follow the shape of the dose curve; as a rule, active = well fitted curve in the direction sought with a large enough effect; inconclusive = small, poorly fitted or top-dose-only effect, or another doubt; inactive = no such curve, though single readings can be large; an effect the other way counts as inactive or inconclusive.

CCOC(=O)c1c(C)nc2sc(C(N)=O)c(N)c2c1-c1ccc(OC)cc1	TDP1 cell CPT inconclusive, TDP1 cell noCPT 21µM
CCCN1C(=O)c2cc(C(=O)Nc3ccccc3OC)ccc2C1Nc1ccccc1OC (stereo not given)	TDP1 cell CPT inconclusive, TDP1 cell noCPT inconclusive
Cc1ccc(NC(=O)COc2ccccc2C(N)=O)cc1S(=O)(=O)N1CCCCCC1	TDP1 cell CPT 4.1µM, TDP1 cell noCPT 3.7µM, IL-1B inflam inh -55
O=C(Nc1cccnc1)C12CC3CC(CC(C3)C1)C2	none
COc1ccc(O)cc1CN1CCN(c2ncc(Cc3ccccc3)cn2)CC1	TDP1 cell CPT 23µM, TDP1 cell noCPT 16µM, HT1080NT lethal inconclusive, HT1080 IDH1KD tx inconclusive
CN(CCCN(Cc1ccc(Cl)cc1)c1ccc(Br)cn1)C(=S)NCCCc1cnc[nH]1	TDP1 cell CPT 13µM, TDP1 cell noCPT inconclusive (no result: HT1080NT lethal, HT1080 IDH1KD tx, IL-1B inflam inh)
CN(C)C(=O)C(OC(=O)c1ccc2c(c1)CCCC2)c1ccccc1 (stereo not given)	TDP1 cell CPT inconclusive, TDP1 cell noCPT 21µM
COc1ccc(CNS(=O)(=O)c2ccc(-n3cnnn3)c(C)c2)cc1	TDP1 cell CPT inconclusive, TDP1 cell noCPT inconclusive
CCCNC(=S)NC1CC2CCCC(C1)N2Cc1ccccc1OC (stereo not given)	none
O=C(CC1Oc2ccccc2NC1=O)NCc1ccccc1 (stereo not given)	TDP1 cell CPT inconclusive
O=C(Cc1ccc(-c2ccccc2)cc1)OCC(=O)N1CCCC1=O	none
Nn1c(SCC(=O)Nc2ccc(N3CCOCC3)cc2)nnc1-c1cccc(F)c1	none
COc1ccc(C2CC(c3ccc(Cl)cc3)Nc3nc(NC(=O)c4ccco4)nn32)cc1 (stereo not given)	TDP1 cell CPT inconclusive, TDP1 cell noCPT inconclusive, HT1080 IDH1KD tx inconclusive
CC(=O)Nc1ccc(-c2ccnc3c2CC(C)(C(=O)Nc2ccc4c(c2)OCO4)O3)cc1 (stereo not given)	TDP1 cell CPT 18µM, TDP1 cell noCPT inconclusive, HT1080NT lethal inconclusive, HT1080 IDH1KD tx inconclusive, IL-1B inflam inh -51
CCOc1ccc(C(=O)Nc2ccc3oc(-c4ccc(Br)cc4)nc3c2)cc1	TDP1 cell CPT inconclusive (no result: HT1080NT lethal, HT1080 IDH1KD tx, IL-1B inflam inh)
COC(=O)c1cccc(-n2sc3ccccc3c2=O)c1	TDP1 cell CPT 2.1µM, TDP1 cell noCPT 3.3µM, IL-1B inflam inh -101
O=C(CSc1nnc(CNC(=O)c2cccs2)o1)Nc1ccc(F)cc1F	none
Cc1ccc(S(=O)(=O)ON2C(=O)c3cccc4cccc(c34)C2=O)cc1	TDP1 cell CPT inconclusive, TDP1 cell noCPT 16µM
CCC(=O)c1ccc(N2CCN(C(=O)c3ccc(F)cc3)CC2)c(F)c1	TDP1 cell CPT 21µM, TDP1 cell noCPT 10µM
O=C(c1cccc(-c2ccccc2)c1)N1CC[C@@H](N2CCC(O)CC2)[C@H](O)C1	none
CCCOc1ccc(C2C(=O)N(C3CCCCCC3)CC(=O)N2Cc2ccc(OC)cc2)cc1OC (stereo not given)	TDP1 cell CPT inconclusive, TDP1 cell noCPT 23.1µM (no result: HT1080NT lethal, HT1080 IDH1KD tx, IL-1B inflam inh)
CC1(C)CC(N2CCN(Cc3ccccc3)CC2)=CC(=[N+]2CCCCC2)C1	TDP1 cell CPT 0.058µM, TDP1 cell noCPT 0.046µM, HT1080 IDH1KD tx inconclusive, IL-1B inflam inh -51
COCOCCn1cc(CN2CCS(=O)(=O)N(Cc3ccc(-c4ccc(OC)cc4)cc3)C(C(C)C)C2=O)nn1 (stereo not given)	TDP1 cell CPT 14.6µM, TDP1 cell noCPT 16.4µM
COc1ccccc1C1CCN(Cc2ccc3ccccc3c2)CC1	TDP1 cell CPT inconclusive, TDP1 cell noCPT inconclusive, HT1080NT lethal inconclusive, HT1080 IDH1KD tx 23µM, IL-1B inflam inh -61
Cc1cccc(C(=O)NNC(=O)c2ccc(Cl)cc2)c1O	TDP1 cell CPT inconclusive, TDP1 cell noCPT 21µM
O=C(CCC(=O)N1CCOc2ccc(Cl)cc21)NCCCN1CCN(c2ccccc2F)CC1	TDP1 cell CPT 21µM, TDP1 cell noCPT 18µM, HT1080NT lethal inconclusive, HT1080 IDH1KD tx inconclusive
CC(C)C1C(=O)N(Cc2cn(CCC3OCCCO3)nn2)CCS(=O)(=O)N1Cc1ccc(-c2ccc(Cl)nc2)cc1 (stereo not given)	TDP1 cell CPT inconclusive, TDP1 cell noCPT 23µM, IL-1B inflam inh inconclusive
